{"source": "PubChem BioAssay AID1159580", "about": "(chemical genetic matrix, 2015)", "experiment": "chemical genetic growth profiling, strain panel (AID 1159580);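 further: tested at 20 µM; growth read once vehicle control cultures reached saturation at 30 °C; 1 = growth at the plate median or of vehicle wells; lower values mean less growth of the strain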", "details": "growth OD", "note": "The campaign covered roughly 5,500 compounds. About 2,000 (36%) were called active. Roughly 18% stayed inconclusive and do not appear here. This is one part of the list. A number with no mark means an inactive call. No stated cut-off is given here; in the data, active means normalized growth mostly below about 0.91 (no sharp cut-off); inconclusive means no clear call, values can overlap the other calls; inactive means mostly above about 0.92.", "data": [{"smiles": "CCC(=O)OCC(=O)C1(OC(=O)CC)C(C)CC2C3CCC4=CC(=O)C=CC4(C)C3(Cl)C(O)CC21C", "note": "(configuration not stated)", "values": [{"measurement": "normalized growth", "setting": "S. cerevisiae deletion strains, locus YJR043C, strain POL32, hits give low values", "result": 1.03}, {"measurement": "normalized growth", "setting": "S. cerevisiae deletion strains, locus YJR066W, strain TOR1, hits give low values", "result": 0.995}, {"measurement": "normalized growth", "setting": "S. cerevisiae deletion strains, locus YKL009W, strain mrt4, hits give low values", "result": 1}, {"measurement": "normalized growth", "setting": "S. cerevisiae deletion strains, locus YKL068W, hits give low values", "result": 0.989}, {"measurement": "normalized growth", "setting": "S. cerevisiae deletion strains, locus YKL085W, strain MDH1 (second series), hits give low values", "result": 0.997}, {"measurement": "normalized growth", "setting": "S. cerevisiae deletion strains, locus YKL085W, strain MDH1, hits give low values", "result": 0.997}, {"measurement": "normalized growth", "setting": "S. cerevisiae deletion strains, locus YKL160W, strain elf1, hits give low values", "result": 0.964}, {"measurement": "normalized growth", "setting": "S. cerevisiae deletion strains, locus YKR001C, strain vps1, hits give low values", "result": 0.992}, {"measurement": "normalized growth", "setting": "S. cerevisiae deletion strains, locus YKR026C, strain gcn3, hits give low values", "result": 0.983}, {"measurement": "normalized growth", "setting": "S. cerevisiae deletion strains, locus YKR091W, strain srl3, hits give low values", "result": 0.983}, {"measurement": "normalized growth", "setting": "S. cerevisiae deletion strains, locus YLL001W, strain dnm1, hits give low values", "result": 0.927}, {"measurement": "normalized growth", "setting": "S. cerevisiae deletion strains, locus YLL026W, hits give low values", "result": 0.989}, {"measurement": "normalized growth", "setting": "S. cerevisiae deletion strains, locus YLL041C, strain sdh2, hits give low values", "result": 0.977}, {"measurement": "normalized growth", "setting": "S. cerevisiae deletion strains, locus YLR027C, strain aat2, hits give low values", "result": 0.962}, {"measurement": "normalized growth", "setting": "S. cerevisiae deletion strains, locus YLR039C, strain RIC1, hits give low values", "result": 1.02}, {"measurement": "normalized growth", "setting": "S. cerevisiae deletion strains, locus YLR058C, strain SHM2, hits give low values", "result": 1.02}, {"measurement": "normalized growth", "setting": "S. cerevisiae deletion strains, locus YLR102C, strain apc9, hits give low values", "result": 0.994}, {"measurement": "normalized growth", "setting": "S. cerevisiae deletion strains, locus YLR113W, strain HOG1, hits give low values", "result": 1.07}, {"measurement": "normalized growth", "setting": "S. cerevisiae deletion strains, locus YLR221C, strain rsa3, hits give low values", "result": 1.01}, {"measurement": "normalized growth", "setting": "S. cerevisiae deletion strains, locus YLR258W, strain gsy2, hits give low values", "result": 0.993}, {"measurement": "normalized growth", "setting": "S. cerevisiae deletion strains, locus YLR262C, strain YPT6 (second series), hits give low values", "result": 0.915}, {"measurement": "normalized growth", "setting": "S. cerevisiae deletion strains, locus YLR262C, strain YPT6, hits give low values", "result": 1.07}, {"measurement": "normalized growth", "setting": "S. cerevisiae deletion strains, locus YLR268W, strain sec22, hits give low values", "result": 0.985}, {"measurement": "normalized growth", "setting": "S. cerevisiae deletion strains, locus YLR320W, strain mms22, hits give low values", "result": 0.983}, {"measurement": "normalized growth", "setting": "S. cerevisiae deletion strains, locus YLR330W, strain CHS5, hits give low values", "result": 1.02}, {"measurement": "normalized growth", "setting": "S. cerevisiae deletion strains, locus YLR342W, strain FKS1 (second series), hits give low values", "result": 1.05}, {"measurement": "normalized growth", "setting": "S. cerevisiae deletion strains, locus YLR342W, strain FKS1, hits give low values", "result": 0.977}, {"measurement": "normalized growth", "setting": "S. cerevisiae deletion strains, locus YLR357W, strain rsc2, hits give low values", "result": 1.03}, {"measurement": "normalized growth", "setting": "S. cerevisiae deletion strains, locus YLR370C, strain arc18, hits give low values", "result": 0.963}, {"measurement": "normalized growth", "setting": "S. cerevisiae deletion strains, locus YLR371W, strain rom2, hits give low values", "result": 0.992}, {"measurement": "normalized growth", "setting": "S. cerevisiae deletion strains, locus YLR384C, strain iki3, hits give low values", "result": 0.958}, {"measurement": "normalized growth", "setting": "S. cerevisiae deletion strains, locus YLR418C, strain cdc73, hits give low values", "result": 0.984}, {"measurement": "normalized growth", "setting": "S. cerevisiae deletion strains, locus YML016C, strain PPZ1, hits give low values", "result": 1.02}, {"measurement": "normalized growth", "setting": "S. cerevisiae deletion strains, locus YML032C, strain rad52, hits give low values", "result": 0.994}, {"measurement": "normalized growth", "setting": "S. cerevisiae deletion strains, locus YML120C, strain ndi1, hits give low values", "result": 0.958}, {"measurement": "normalized growth", "setting": "S. cerevisiae deletion strains, locus YML124C, strain tub3, hits give low values", "result": 0.985}, {"measurement": "normalized growth", "setting": "S. cerevisiae deletion strains, locus YMR058W, strain fet3, hits give low values", "result": 0.986}, {"measurement": "normalized growth", "setting": "S. cerevisiae deletion strains, locus YMR078C, strain ctf18, hits give low values", "result": 0.992}, {"measurement": "normalized growth", "setting": "S. cerevisiae deletion strains, locus YMR125W, strain sto1, hits give low values", "result": 0.988}, {"measurement": "normalized growth", "setting": "S. cerevisiae deletion strains, locus YMR129W, hits give low values", "result": 0.976}, {"measurement": "normalized growth", "setting": "S. cerevisiae deletion strains, locus YMR205C, strain PFK2, hits give low values", "result": 0.965}, {"measurement": "normalized growth", "setting": "S. cerevisiae deletion strains, locus YMR223W, strain ubp8, hits give low values", "result": 1}, {"measurement": "normalized growth", "setting": "S. cerevisiae deletion strains, locus YMR231W, strain pep5, hits give low values", "result": 0.971}, {"measurement": "normalized growth", "setting": "S. cerevisiae deletion strains, locus YMR307W, strain GAS1, hits give low values", "result": 1.09}, {"measurement": "normalized growth", "setting": "S. cerevisiae deletion strains, locus YNL067W, strain RPL9B, hits give low values", "result": 0.996}, {"measurement": "normalized growth", "setting": "S. cerevisiae deletion strains, locus YNL071W, strain lat1, hits give low values", "result": 0.989}, {"measurement": "normalized growth", "setting": "S. cerevisiae deletion strains, locus YNL183C, strain NPR1, hits give low values", "result": 0.983}, {"measurement": "normalized growth", "setting": "S. cerevisiae deletion strains, locus YNL209W, strain ssb2, hits give low values", "result": 0.997}, {"measurement": "normalized growth", "setting": "S. cerevisiae deletion strains, locus YNL233W, strain BNI4, hits give low values", "result": 1}, {"measurement": "normalized growth", "setting": "S. cerevisiae deletion strains, locus YNL248C, strain rpa49, hits give low values", "result": 0.973}, {"measurement": "normalized growth", "setting": "S. cerevisiae deletion strains, locus YNL250W, strain rad50, hits give low values", "result": 1}, {"measurement": "normalized growth", "setting": "S. cerevisiae deletion strains, locus YNL271C, strain bni1, hits give low values", "result": 0.988}, {"measurement": "normalized growth", "setting": "S. cerevisiae deletion strains, locus YNL298W, strain CLA4, hits give low values", "result": 0.991}, {"measurement": "normalized growth", "setting": "S. cerevisiae deletion strains, locus YNL307C, strain MCK1, hits give low values", "result": 0.981}, {"measurement": "normalized growth", "setting": "S. cerevisiae deletion strains, locus YNL322C, strain KRE1 (second series), hits give low values", "result": 0.971}, {"measurement": "normalized growth", "setting": "S. cerevisiae deletion strains, locus YNR049C, strain mso1, hits give low values", "result": 0.982}, {"measurement": "normalized growth", "setting": "S. cerevisiae deletion strains, locus YNR052C, strain pop2, hits give low values", "result": 0.994}, {"measurement": "normalized growth", "setting": "S. cerevisiae deletion strains, locus YOL012C, strain htz1", "result": 1.1}, {"measurement": "normalized growth", "setting": "S. cerevisiae deletion strains, locus YOL147C, strain pex11, hits give low values", "result": 0.986}, {"measurement": "normalized growth", "setting": "S. cerevisiae deletion strains, locus YOR001W, strain rrp6, hits give low values", "result": 0.952}, {"measurement": "normalized growth", "setting": "S. cerevisiae deletion strains, locus YOR061W, strain CKA2, hits give low values", "result": 1.02}, {"measurement": "normalized growth", "setting": "S. cerevisiae deletion strains, locus YOR069W, strain VPS5, hits give low values", "result": 1.01}, {"measurement": "normalized growth", "setting": "S. cerevisiae deletion strains, locus YOR070C, strain gyp1, hits give low values", "result": 0.996}, {"measurement": "normalized growth", "setting": "S. cerevisiae deletion strains, locus YOR080W, strain dia2, hits give low values", "result": 0.954}, {"measurement": "normalized growth", "setting": "S. cerevisiae deletion strains, locus YOR083W, strain WHI5, hits give low values", "result": 0.946}, {"measurement": "normalized growth", "setting": "S. cerevisiae deletion strains, locus YOR106W, strain vam3, hits give low values", "result": 0.931}, {"measurement": "normalized growth", "setting": "S. cerevisiae deletion strains, locus YOR136W, strain idh2, hits give low values", "result": 0.979}, {"measurement": "normalized growth", "setting": "S. cerevisiae deletion strains, locus YOR144C, strain elg1, hits give low values", "result": 0.991}, {"measurement": "normalized growth", "setting": "S. cerevisiae deletion strains, locus YOR184W, strain ser1, hits give low values", "result": 0.986}, {"measurement": "normalized growth", "setting": "S. cerevisiae deletion strains, locus YOR231W, strain MKK1, hits give low values", "result": 1.05}, {"measurement": "normalized growth", "setting": "S. cerevisiae deletion strains, locus YOR265W, strain rbl2, hits give low values", "result": 0.985}, {"measurement": "normalized growth", "setting": "S. cerevisiae deletion strains, locus YOR270C, strain vph1, hits give low values", "result": "0.757 (active)"}, {"measurement": "normalized growth", "setting": "S. cerevisiae deletion strains, locus YOR290C, strain snf2, hits give low values", "result": 1}, {"measurement": "normalized growth", "setting": "S. cerevisiae deletion strains, locus YOR316C, strain cot1, hits give low values", "result": 0.991}, {"measurement": "normalized growth", "setting": "S. cerevisiae deletion strains, locus YPL051W, strain arl3, hits give low values", "result": 0.986}, {"measurement": "normalized growth", "setting": "S. cerevisiae deletion strains, locus YPL055C, strain LGE1, hits give low values", "result": 1.01}, {"measurement": "normalized growth", "setting": "S. cerevisiae deletion strains, locus YPL078C, strain atp4, hits give low values", "result": 0.921}, {"measurement": "normalized growth", "setting": "S. cerevisiae deletion strains, locus YPL106C, strain sse1, hits give low values", "result": 1.06}, {"measurement": "normalized growth", "setting": "S. cerevisiae deletion strains, locus YPL240C, strain hsp82, hits give low values", "result": 0.976}, {"measurement": "normalized growth", "setting": "S. cerevisiae deletion strains, locus YPL241C, strain CIN2, hits give low values", "result": 1.02}, {"measurement": "normalized growth", "setting": "S. cerevisiae deletion strains, locus YPL256C, strain CLN2, hits give low values", "result": 1.05}, {"measurement": "normalized growth", "setting": "S. cerevisiae deletion strains, locus YPR119W, strain clb2, hits give low values", "result": 0.988}, {"measurement": "normalized growth", "setting": "S. cerevisiae deletion strains, locus YPR141C, strain kar3, hits give low values", "result": 0.988}, {"measurement": "normalized growth", "setting": "S. cerevisiae deletion strains, locus YPR163C, strain tif3, hits give low values", "result": 0.995}, {"measurement": "normalized growth", "setting": "S. cerevisiae deletion strains, locus YPR167C, strain met16, hits give low values", "result": 0.993}, {"measurement": "normalized growth", "setting": "S. cerevisiae deletion strains, strain wtn01, hits give low values", "result": 0.977}, {"measurement": "normalized growth", "setting": "S. cerevisiae strains, strain wild type, hits give low values", "result": 1.02}]}]}
